CYP2C19 act: human CYP2C19 activators, primary screen, biochemical, luminescence | recombinant CYP2C19, luciferin-H EGE luminescence; hits give high values; 0 = fully inhibited enzyme, 1 = untreated enzyme | activation factor at 5 µM | AID 1025, 2008 | Cytochrome P450 2C19 (Homo sapiens), P33261 | 96,000 tested, under 10 active;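 active = activation factor of at least 2 at 5 µM in the primary screen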
CYP2C19 inh: blockers of cytochrome P450 2C19 activity – biochemical, luminescence, ADME assay, primary screen | inhibition, % at 5 µM | hit rate 21% among 96,000 | AID 778, 2007 | CYP2C19 Supersomes, luciferin-H EGE luminescence, 30 min | P33261;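 active = CYP2C19 inhibition above a set limit at 5 µM in the primary screen, cut at about 50% in these data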
Cav32 inh: Cav3.2 calcium influx blockers – cell-based, Fluo-4 calcium fluorescence, FDSS, MLSMR library, primary screen; Voltage-dependent T-type calcium channel subunit alpha-1H (Homo sapiens), O95180; Cav3.2-expressing cells; hits give low values; B-score at 10 µM; hit rate 4% among 100,000;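 active = single-dose well whose peak fluorescence ratio is a statistical outlier from its plate by either plate-standardised score or position-corrected B-score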
CYP2C9 inh: blockers of cytochrome P450 2C9 activity – biochemical, luminescence, ADME assay, primary screen. inhibition, % at 5 µM. AID 777, 2007. P11712. hit rate 20% among 96,000. CYP2C9 Supersomes, luciferin-H conversion;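 active = blocking of liver enzyme CYP2C9 beyond about 50% at 5 µM, limit read from the data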
CYP2C9 activ: human CYP2C9 activators, primary screen, biochemical, luminescence; Cytochrome P450 2C9 (Homo sapiens), P11712; activation factor at 5 µM; recombinant CYP2C9, luciferin-H conversion; hits give high values; factor 1 = untreated enzyme, 0 = blocked; hit rate 1.4% among 96,000;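 active = activation factor of 2 or more for CYP2C9 at a 5 µM dose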
Large screens that a line does not name were inactive. The list is not random: actives were taken first. Their share in the collection is about 27%.

O=C1CN(C(=O)COC(=O)c2ccccc2NC(=O)c2ccco2)c2ccccc2N1	CYP2C9 inh 76
Nn1c(SCC(=O)N2CCCc3ccccc32)nnc1-c1ccccc1	none (no result: Cav32 inh)
CCC12CN(S(=O)(=O)c3ccc(C)cc3)CC(CC)(CN(S(=O)(=O)c3ccc(C)cc3)C1)C2=O	none
O=C(O)c1cccnc1SC1CC(=O)N(Cc2ccccc2)C1=O (stereo unspecified)	none
C/C=C(\C)CN1CCc2cc(OC)c(OC)cc2C1	none
Cc1ccc(CN2C(=O)C(C)(C)Oc3ccc(C(=O)N4CCCCC4)cc32)cc1	Cav32 inh -5.19, CYP2C9 inh 57.0
Cc1c(Cl)cccc1N1CC(C(=O)Nc2nccs2)CC1=O (stereo unspecified)	none
Cc1c(C(=O)O)oc2ccc(S(=O)(=O)N3CCC(C)CC3)cc12	none
COc1cc(CO)cc(Br)c1OCc1cccnc1	CYP2C19 inh 80, CYP2C9 activ 2.1
CCOC(=O)c1c(-c2ccc(C)o2)csc1NC(=O)CSc1nnc(C)s1	CYP2C19 inh 88, Cav32 inh -6.2, CYP2C9 inh 96
O=C(C1CCC(C(=O)N2CCc3ccccc32)CC1)N1CCc2ccccc21 (stereo unspecified)	none
O=C(N/N=C/c1cc2ccccc2nc1Cl)/C(=C/c1cccs1)NC(=O)c1ccccc1	CYP2C19 inh 80, Cav32 inh -5.9
Cc1nn(C)cc1NC(=O)CCSc1nc(-c2ccco2)cc(C(F)(F)F)n1	none
O=C(NCc1ccco1)C1CCCN1C(=O)NCc1ccccc1 (stereo unspecified)	none
C[C@H](NC(=O)c1[nH]cnc1C(=O)Nc1ccc(CNC(=O)OC(C)(C)C)cc1)C(=O)OC(C)(C)C	none (no result: CYP2C19 act, CYP2C19 inh, CYP2C9 inh, CYP2C9 activ)
Cc1ccc(NC(=O)CN(C)S(=O)(=O)c2cccc3nsnc23)cc1Cl	Cav32 inh -7.2, CYP2C9 inh 84
O=C(Nc1ccccc1)C1CCN(C(=O)c2ccccc2)CC1	none
CSc1nc(-c2ccccc2)nc(SC)c1C(C)=O	none
O=C(CN1C(=O)COc2ccccc21)Nc1ccc2c(c1)OCCO2	CYP2C19 inh 57
CC1CCCN(c2nc3c(c(=O)[nH]c(=O)n3C)n2Cc2ccccc2Cl)C1 (stereo unspecified)	Cav32 inh -6.1
CC(C)CNC(=O)CCc1c[nH]c2ccccc12	CYP2C19 inh 84
Fc1ccc(-c2nnc3ccc(N4CCc5ccccc5C4)nn23)cc1	CYP2C19 inh 56.6, CYP2C9 inh 86.2
COc1cc2c(cc1OC)C(c1ccccc1)N(C(=O)c1ccco1)CC2 (stereo unspecified)	CYP2C19 inh 94, CYP2C9 inh 82
O=C(CCCCCN1C(=O)c2ccccc2C1=O)Nc1ccc(S(=O)(=O)N2CCCCC2)cc1	CYP2C9 inh 83
Cc1cccc(C)c1NC(=O)CSCc1cccc(CSCC(=O)Nc2c(C)cccc2C)n1	none
Cc1cc(C)nc(NS(=O)(=O)c2ccc(NC(=S)NC(=O)C(C)C)cc2)n1	none (no result: CYP2C19 act, CYP2C19 inh, CYP2C9 inh, CYP2C9 activ)
COc1cccc2cc(C(=O)N(C)C3CCN(C)CC3)c(=O)oc12	none
Cc1cc(-c2nnc(-c3ccccc3)c(-c3ccccc3)n2)c(C)o1	CYP2C9 inh 71
CCCCn1c(O)c(C(CC)=Nc2ccc3c(c2)CCC3)c(=O)[nH]c1=O	none
COc1ccccc1C(=O)Nc1nc(-c2ccc(S(=O)(=O)N3CCOCC3)cc2)cs1	none
COc1ccc(S(=O)(=O)N(n2c(C)nnc2-n2nc(C)cc2C)S(=O)(=O)c2ccc(OC)cc2)cc1	none (no result: CYP2C19 act, CYP2C19 inh, CYP2C9 inh, CYP2C9 activ)
CC(C)CC(NC(=O)OC(C)(C)C)c1cn([C@@H](CCC(=O)OC(C)(C)C)C(=O)N2CCN(C(=O)OC(C)(C)C)CC2)nn1 (stereo partly specified)	none (no result: CYP2C19 act, CYP2C19 inh, CYP2C9 inh, CYP2C9 activ)
COC(=O)c1ccc(COC(=O)c2ccc(-n3cnnn3)cc2)o1	CYP2C9 inh 64
O=C(NCCc1csc(-c2ccccc2)n1)c1ccc(Br)o1	CYP2C19 inh 100, CYP2C9 inh 61
O=c1[nH]c(CSc2nc3ccccc3o2)nc2c1cnn2-c1ccccc1	CYP2C19 inh 78, CYP2C9 inh 68
COC(=O)c1ccc(=O)c2nc3/c(=C/O)c(O)cc(=O)c3[nH]c12	none (no result: CYP2C19 act, CYP2C19 inh, CYP2C9 inh, CYP2C9 activ)
COC(=O)CCCC(=O)Nc1ccc(Cl)c(Cl)c1	none (no result: CYP2C19 act, CYP2C19 inh, CYP2C9 inh, CYP2C9 activ)
CCCc1nc(SCC(=O)N2CCc3ccccc32)c2c(C)c(C)sc2n1	CYP2C9 inh 80 (no result: Cav32 inh)
O=C(CSc1nnc(-c2ccc(Cl)cc2)n1Cc1ccco1)c1cccs1	CYP2C9 inh 54.7
Cc1ccc(S(=O)(=O)n2cnc3cc([N+](=O)[O-])ccc32)c(C)c1C	none
CCN(CC)c1ncnc2c1[nH]c1ccccc12	none
Cc1ccc(S(=O)(=O)C2(C(=O)Nc3ccc4c(c3)OCO4)CC2)cc1	CYP2C19 inh 87, CYP2C9 inh 83
CC1NC2(C(=O)N(Cc3ccccc3)c3ccccc32)C2C(=O)N(c3ccccc3)C(=O)C12 (stereo unspecified)	none
O=C(O)c1cccc(S(=O)(=O)Nc2ccccc2Cl)c1	none (no result: Cav32 inh)
C=CCN(CC=C)c1nc2ccccc2nc1C(C#N)C(=O)OC(C)C (stereo unspecified)	none (no result: CYP2C19 act, CYP2C19 inh, CYP2C9 inh, CYP2C9 activ)
CCOc1ccc(NC(=O)CSc2nnnn2CC(=O)O)cc1	none (no result: CYP2C19 act, CYP2C19 inh, CYP2C9 inh, CYP2C9 activ)
CCCCn1c(SCC(=O)Nc2ccccc2C(F)(F)F)nc2ccsc2c1=O	none
CCOC(=O)c1[nH]c(C)c(C(=O)NC2CCCC2)c1C	CYP2C19 inh 54
CCOc1ccc2nc(NC(=O)C(CC)Sc3nc(C)cc(=O)[nH]3)sc2c1 (stereo unspecified)	CYP2C9 inh 68.1
O=C(CP(=O)(CO)CO)c1ccc(Cl)cc1	none
O=C(O)CCn1c(=O)sc2ccccc21	none
C=CCNC(=O)/C(=C\C=C\c1ccccc1)NC(=O)c1ccc(OCCCC)cc1	none
Cc1ccc(N=Cc2sc(O)c3ccccc23)cc1	none
O=C(Cn1nnc(-c2ccccc2)n1)OCc1ccccc1	none
O=c1c2ccccc2nc(-c2ccccc2)n1CCN1CCOCC1	none
O=C(Cn1cnc2ccc(Br)cc2c1=O)c1cccs1	CYP2C19 inh 78, CYP2C9 inh 52
COc1cccc(-n2c(SCC(N)=O)nc3c([nH]c4ccccc43)c2=O)c1	CYP2C9 inh 52 (no result: Cav32 inh)
O=C(Nc1ccccc1)N1CCN(c2ccc(C(F)(F)F)cn2)CC1	none
Cc1nc([N+](=O)[O-])c(Br)n1CC(=O)c1ccc(Cl)cc1	CYP2C9 inh 66.0
Nc1c(NC2CCCCC2)c2ccccc2oc1=O	none
COC(=O)c1cccc(Oc2nc3c(c(=O)n(C)c(=O)n3C)n2C(C)C)c1	CYP2C9 inh 75 (no result: Cav32 inh)
COc1ccccc1-c1nnc(NC(=O)c2ccc(S(=O)(=O)N(C)Cc3ccccc3)cc2)o1	Cav32 inh -5.77 (no result: CYP2C19 act, CYP2C19 inh, CYP2C9 inh, CYP2C9 activ)
O=S(=O)(NCC1CCCO1)c1ccc(Cl)c(C(F)(F)F)c1 (stereo unspecified)	CYP2C19 inh 66, CYP2C9 activ 3.9
COC(=O)c1sc2nc(N3CCCCC3)c3c(c2c1N)CCCC3	CYP2C9 inh 72
CCn1nc(C)c(NS(=O)(=O)c2ccccc2)c1C	CYP2C19 inh 85.0
CC#CCN1c2ccccc2[C@]23C[C@@H](C(=O)OC)N(C(=O)NCCBr)C2=NC(C(=O)OC)=C(C(=O)OC)[C@H]13	none (no result: CYP2C19 act, CYP2C19 inh, CYP2C9 inh, CYP2C9 activ)
O=S(=O)(c1ccccc1)N(Cc1nc(-c2ccccc2)no1)C1CCCCC1	CYP2C19 inh 50, CYP2C9 inh 93
CCOC(=O)c1sc(SCC(=O)Nc2ccc(N(C)C)cc2)nc1N	CYP2C19 inh 69, CYP2C9 inh 57
CC(C)OCCCNC(=O)c1ccc(Br)cc1	none

Screens as filed in PubChem BioAssay.
